According to PubChem BioAssay (EPA / NIEHS):
Results filed as inconclusive are left out. Calls of active or inactive are those of the source. How the source made its calls: active means hit-call score of the fitted dose curve at least 0.9, where 1 is the maximum; inconclusive means response in the unintended direction; inactive means score below 0.9.

Tests used:
[1] = molecular target: Estrogen receptor (Homo sapiens) (UniProt P03372); test: OT_ER_ERaERa_1440: Odyssey Thera (OT) 24-hour HEK293T Protein-Complementation Assay for Estrogen Receptor-alpha/-alpha Homodimer (AID 2283349);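 further: hits raise fluorescence above DMSO for agonists and antagonists alike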
Chain of Estrogen receptor (Homo sapiens) (P03372 whole entry, looked up, the tested form may be a part): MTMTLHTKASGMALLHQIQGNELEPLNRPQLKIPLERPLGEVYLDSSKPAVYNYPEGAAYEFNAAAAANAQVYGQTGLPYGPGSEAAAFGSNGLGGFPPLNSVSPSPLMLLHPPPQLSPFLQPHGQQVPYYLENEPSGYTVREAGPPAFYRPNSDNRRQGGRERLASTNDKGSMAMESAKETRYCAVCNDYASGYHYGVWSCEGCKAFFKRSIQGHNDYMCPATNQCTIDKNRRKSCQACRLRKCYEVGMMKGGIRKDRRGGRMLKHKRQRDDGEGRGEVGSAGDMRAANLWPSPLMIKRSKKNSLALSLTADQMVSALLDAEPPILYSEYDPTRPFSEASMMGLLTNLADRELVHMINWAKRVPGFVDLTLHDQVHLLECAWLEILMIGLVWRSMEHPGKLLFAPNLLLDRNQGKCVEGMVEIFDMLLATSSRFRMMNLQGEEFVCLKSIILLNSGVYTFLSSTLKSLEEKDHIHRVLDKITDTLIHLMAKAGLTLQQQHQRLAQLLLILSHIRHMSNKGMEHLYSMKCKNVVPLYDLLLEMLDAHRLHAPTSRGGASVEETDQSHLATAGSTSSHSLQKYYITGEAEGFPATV
Outline: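 HEK293T cells stably expressing the human ER alpha ligand-binding domain (aa 310-547) as a homodimer PCA were dosed for 24 hours. Fluorescence intensity was read by laser scanning cytometry, and gain of signal was fitted relative to DMSO vehicle.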

[2] = molecular target: Estrogen receptor (Homo sapiens) (UniProt P03372); test: OT_ER_ERaERa_0480: Odyssey Thera (OT) 8-hour HEK293T Protein-Complementation Assay for Estrogen Receptor-alpha/-alpha Homodimer (AID 2283351);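 further: rise in fluorescence from reassembled reporter fragments on ERα LBD homodimer in nucleus or whole cell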
Outline: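 HEK293T, stable ERα LBD (aa 310-547) PCA homodimer; 8 h compound exposure; fluorescence intensity, laser scanning cytometer; positive fitting direction, DMSO baseline.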

[3] = molecular target: Androgen Receptor/SRC-1 Co-activator, AR (gene 367) (UniProt P10275); test: OT_AR_ARSRC1_0960: Odyssey Thera (OT) 16-hour HEK293T Protein-Complementation Assay for Androgen Receptor/SRC-1 Co-activator (AID 2283353);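 further: actives raise the signal above DMSO so potency reflects increased AR and SRC-1 complex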
Chain of Androgen Receptor/SRC-1 Co-activator, AR (gene 367) (P10275 whole entry, looked up, the tested form may be a part): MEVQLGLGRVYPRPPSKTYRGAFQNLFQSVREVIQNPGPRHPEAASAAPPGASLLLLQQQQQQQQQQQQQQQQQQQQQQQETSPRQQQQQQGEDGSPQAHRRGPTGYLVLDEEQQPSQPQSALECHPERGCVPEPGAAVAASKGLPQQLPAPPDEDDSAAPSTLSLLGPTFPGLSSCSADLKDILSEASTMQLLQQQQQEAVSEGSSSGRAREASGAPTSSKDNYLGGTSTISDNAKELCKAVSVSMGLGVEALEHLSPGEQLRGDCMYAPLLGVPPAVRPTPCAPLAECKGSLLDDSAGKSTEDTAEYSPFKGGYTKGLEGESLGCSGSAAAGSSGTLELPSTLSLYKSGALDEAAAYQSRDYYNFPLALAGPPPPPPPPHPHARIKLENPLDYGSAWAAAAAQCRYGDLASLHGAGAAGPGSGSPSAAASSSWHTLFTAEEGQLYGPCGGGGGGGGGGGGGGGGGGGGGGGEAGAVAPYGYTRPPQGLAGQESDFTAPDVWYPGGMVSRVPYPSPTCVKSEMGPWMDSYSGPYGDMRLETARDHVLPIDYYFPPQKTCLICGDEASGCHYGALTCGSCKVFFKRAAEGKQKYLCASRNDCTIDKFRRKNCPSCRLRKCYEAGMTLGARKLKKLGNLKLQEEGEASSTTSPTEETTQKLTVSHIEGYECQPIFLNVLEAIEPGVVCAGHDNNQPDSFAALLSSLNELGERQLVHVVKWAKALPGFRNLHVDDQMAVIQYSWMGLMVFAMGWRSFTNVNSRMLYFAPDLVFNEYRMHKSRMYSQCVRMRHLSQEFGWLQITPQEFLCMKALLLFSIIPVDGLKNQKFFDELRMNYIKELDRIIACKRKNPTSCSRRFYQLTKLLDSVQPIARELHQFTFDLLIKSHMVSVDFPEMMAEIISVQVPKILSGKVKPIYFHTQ
Outline: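 Split-Venus PCA, AR/SRC-1 fusions, stable HEK293T; 16 h compound exposure; imaged at 488 and 635 nm; N/C ratio (488 nm channel), min 400 cells/image; positive-direction fit, DMSO baseline.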

[4] = molecular target: Androgen Receptor/SRC-1 Co-activator, AR (gene 367) (UniProt P10275); test: OT_AR_ARSRC1_0480: Odyssey Thera (OT) 8-hour HEK293T Protein-Complementation Assay for Androgen Receptor/SRC-1 Co-activator (AID 2283354);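 further: hits raise the complementation signal above DMSO so AC50 marks enhancers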
Outline: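 HEK293T cells stably expressing AR and SRC-1 fused to Venus YFP fragments, imaged 8 h after dosing. Complementation fluorescence scored as nuclear/cytoplasmic ratio at 488 nm in at least 400 cells per image; gain fitted versus DMSO.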

[5] = molecular target: human Constitutive Androstane Receptor (CAR), NR1I3 (gene 9970) (UniProt Q14994); test: NVS_NR_hCAR_Antagonist: NovaScreen (NVS) Nuclear Receptor Binding Assay for human Constitutive Androstane Receptor Antagonism (CAR) (AID 2283344)
Chain of human Constitutive Androstane Receptor (CAR), NR1I3 (gene 9970) (Q14994 whole entry, looked up): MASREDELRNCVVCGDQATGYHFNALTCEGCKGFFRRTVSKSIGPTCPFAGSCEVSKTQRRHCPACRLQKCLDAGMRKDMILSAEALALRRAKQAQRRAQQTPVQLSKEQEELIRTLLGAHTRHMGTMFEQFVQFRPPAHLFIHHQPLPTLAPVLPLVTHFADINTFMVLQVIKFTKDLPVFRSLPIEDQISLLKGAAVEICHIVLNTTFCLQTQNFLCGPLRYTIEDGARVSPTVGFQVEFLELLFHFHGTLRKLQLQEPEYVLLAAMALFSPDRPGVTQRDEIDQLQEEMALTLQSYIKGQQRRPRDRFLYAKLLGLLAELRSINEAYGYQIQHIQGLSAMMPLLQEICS
Outline: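 Cell-free TR-FRET binding read 1 h after dosing, antagonist mode; loss of signal versus DMSO baseline. Primary screen in duplicate at a single 25 uM; actives retested in concentration series.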

[6] = molecular target: bovine Estrogen Receptor (ER), ESR1 (gene 407238) (UniProt P49884); test: NVS_NR_bER: NovaScreen (NVS) Nuclear Receptor Binding Assay for bovine Estrogen Receptor (ER) (AID 2283345);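 further: actives lower the bound radioligand count which means they displace the ER ligand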
Chain of bovine Estrogen Receptor (ER), ESR1 (gene 407238) (P49884 whole entry, looked up): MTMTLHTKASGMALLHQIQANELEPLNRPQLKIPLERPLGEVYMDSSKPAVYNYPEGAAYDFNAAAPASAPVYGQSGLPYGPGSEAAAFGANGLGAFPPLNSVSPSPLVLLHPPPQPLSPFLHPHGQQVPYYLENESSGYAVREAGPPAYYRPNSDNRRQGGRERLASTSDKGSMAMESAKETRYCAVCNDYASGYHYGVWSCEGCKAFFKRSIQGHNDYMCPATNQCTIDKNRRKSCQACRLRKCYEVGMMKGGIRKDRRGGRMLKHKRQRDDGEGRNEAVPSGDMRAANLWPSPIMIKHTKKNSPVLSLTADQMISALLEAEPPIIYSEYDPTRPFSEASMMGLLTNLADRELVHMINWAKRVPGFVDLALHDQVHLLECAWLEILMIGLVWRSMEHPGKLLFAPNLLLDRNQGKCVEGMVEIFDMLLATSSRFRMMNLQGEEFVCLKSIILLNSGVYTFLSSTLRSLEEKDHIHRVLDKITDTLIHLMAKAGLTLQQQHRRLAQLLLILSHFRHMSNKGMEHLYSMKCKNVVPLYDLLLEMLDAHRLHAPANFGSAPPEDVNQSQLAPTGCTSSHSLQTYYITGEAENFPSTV
Outline: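 Cell-free radioligand binding with receptor from bovine uterine membranes, read by scintillation counting 18 h after dosing. Loss of specific binding was scored against DMSO; primary screen at 25 uM in duplicate, actives then run as concentration series.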

[7] = molecular target: Bile acid receptor (Homo sapiens) (UniProt Q96RI1); test: NVS_NR_hFXR_Agonist: NovaScreen (NVS) Nuclear Receptor Binding Assay for human Farnesoid X Receptor Agonism (FXR) (AID 2283347)
Chain of Bile acid receptor (Homo sapiens) (Q96RI1 whole entry, looked up): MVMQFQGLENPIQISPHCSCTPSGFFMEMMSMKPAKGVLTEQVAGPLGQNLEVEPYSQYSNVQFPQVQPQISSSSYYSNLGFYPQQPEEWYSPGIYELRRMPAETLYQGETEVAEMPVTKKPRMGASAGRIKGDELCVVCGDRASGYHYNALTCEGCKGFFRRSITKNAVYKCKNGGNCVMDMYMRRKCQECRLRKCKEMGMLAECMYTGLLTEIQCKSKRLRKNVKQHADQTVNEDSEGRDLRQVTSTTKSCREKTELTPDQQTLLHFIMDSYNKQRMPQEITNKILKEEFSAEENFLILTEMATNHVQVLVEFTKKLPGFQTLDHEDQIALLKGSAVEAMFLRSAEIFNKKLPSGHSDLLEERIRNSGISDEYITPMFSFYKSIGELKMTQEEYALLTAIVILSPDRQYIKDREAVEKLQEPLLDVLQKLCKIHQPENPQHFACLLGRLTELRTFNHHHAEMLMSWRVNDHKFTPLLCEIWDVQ
Outline: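 Cell-free TR-FRET binding assay with extracted human FXR protein, agonist format, read 1 h after dosing. Primary screen at 25 uM single concentration in duplicate, actives retested in concentration series; gain of signal versus DMSO.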

[8] = molecular target: Estrogen receptor (Homo sapiens) (UniProt P03372); test: NVS_NR_hER: NovaScreen (NVS) Nuclear Receptor Binding Assay for human Estrogen Receptor (ER) (AID 2283348)
Outline: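 Radioligand competitive displacement binding to estrogen receptor from MCF7 extract, cell-free; 18 h after dosing, scintillation read-out. Primary screen in duplicate at 25 uM; actives followed up in concentration series; loss of signal vs DMSO.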

[9] = molecular target: rat Mineralocorticoid Receptor (MR), Nr3c2 (gene 25672) (UniProt P22199); test: NVS_NR_rMR: NovaScreen (NVS) Nuclear Receptor Binding Assay for rat Mineralocorticoid Receptor (MR) (AID 2283355)
Chain of rat Mineralocorticoid Receptor (MR), Nr3c2 (gene 25672) (P22199 whole entry, looked up): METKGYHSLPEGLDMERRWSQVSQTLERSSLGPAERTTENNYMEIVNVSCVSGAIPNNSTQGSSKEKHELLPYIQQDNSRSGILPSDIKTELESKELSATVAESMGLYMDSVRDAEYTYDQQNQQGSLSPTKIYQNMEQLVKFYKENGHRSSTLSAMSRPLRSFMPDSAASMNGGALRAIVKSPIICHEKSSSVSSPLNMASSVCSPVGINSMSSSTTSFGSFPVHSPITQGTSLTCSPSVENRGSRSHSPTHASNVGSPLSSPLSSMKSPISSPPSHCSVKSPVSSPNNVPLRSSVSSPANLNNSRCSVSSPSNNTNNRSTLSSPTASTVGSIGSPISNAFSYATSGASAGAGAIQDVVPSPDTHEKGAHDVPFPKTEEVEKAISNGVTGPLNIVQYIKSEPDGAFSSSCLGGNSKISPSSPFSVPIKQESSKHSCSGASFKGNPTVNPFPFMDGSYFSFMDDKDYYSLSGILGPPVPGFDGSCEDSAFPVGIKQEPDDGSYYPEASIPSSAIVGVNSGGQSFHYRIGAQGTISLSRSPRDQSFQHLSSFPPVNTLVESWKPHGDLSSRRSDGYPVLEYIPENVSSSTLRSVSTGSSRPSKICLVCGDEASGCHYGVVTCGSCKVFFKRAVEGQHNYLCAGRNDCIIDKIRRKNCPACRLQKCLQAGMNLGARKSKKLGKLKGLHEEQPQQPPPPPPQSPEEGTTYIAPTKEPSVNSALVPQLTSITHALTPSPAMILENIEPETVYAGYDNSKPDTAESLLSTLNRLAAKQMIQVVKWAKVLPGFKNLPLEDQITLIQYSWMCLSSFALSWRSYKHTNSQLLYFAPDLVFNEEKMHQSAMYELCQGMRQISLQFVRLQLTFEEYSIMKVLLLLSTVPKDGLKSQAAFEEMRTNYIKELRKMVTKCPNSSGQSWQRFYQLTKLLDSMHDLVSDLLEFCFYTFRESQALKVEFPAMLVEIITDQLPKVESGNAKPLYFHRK
Outline: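 Cell-free radioligand binding to mineralocorticoid receptor from adrenalectomized rat brain supernatant, scintillation counting after 24 h. Primary screen in duplicate at 25 uM; actives retested in concentration series. Loss of specific binding versus DMSO.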

[10] = molecular target: Retinoic acid receptor alpha (Homo sapiens) (UniProt P10276); test: NVS_NR_hRAR_Antagonist: NovaScreen (NVS) Nuclear Receptor Binding Assay for human Retinoic Acid Alpha Receptor Antagonism (RAR) (AID 2283358)
Chain of Retinoic acid receptor alpha (Homo sapiens) (P10276 whole entry, looked up): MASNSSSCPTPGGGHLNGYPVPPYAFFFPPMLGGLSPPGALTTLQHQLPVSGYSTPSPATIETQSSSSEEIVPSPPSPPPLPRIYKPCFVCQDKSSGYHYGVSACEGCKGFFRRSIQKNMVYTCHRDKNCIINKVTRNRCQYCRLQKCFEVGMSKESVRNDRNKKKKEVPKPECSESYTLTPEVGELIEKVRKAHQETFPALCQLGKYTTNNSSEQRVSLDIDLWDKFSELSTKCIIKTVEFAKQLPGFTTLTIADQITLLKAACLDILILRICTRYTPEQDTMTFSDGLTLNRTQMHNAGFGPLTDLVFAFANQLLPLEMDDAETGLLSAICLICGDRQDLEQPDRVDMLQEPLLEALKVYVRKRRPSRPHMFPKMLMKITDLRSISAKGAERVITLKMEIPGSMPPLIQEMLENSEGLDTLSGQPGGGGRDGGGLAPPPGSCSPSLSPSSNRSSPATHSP
Outline: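 Cell-free TR-FRET binding assay with extracted human RARalpha in antagonist mode, read 2 h after dosing. Loss of signal was fitted relative to DMSO; the primary screen used 25 uM in duplicate, with concentration series on follow-up.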

[11] = molecular target: Bile acid receptor (Homo sapiens) (UniProt Q96RI1); test: NVS_NR_hFXR_Antagonist: NovaScreen (NVS) Nuclear Receptor Binding Assay for human Farnesoid X Receptor Antagonism (FXR) (AID 2283350)
Outline: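 Cell-free TR-FRET ligand-binding read-out on human FXR (NR1H4) in antagonist mode, measured 1 h after dosing. Primary screen in duplicate at 25 uM, actives retested in concentration series; signal loss scored versus DMSO.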

Compound: Clc1ccccc1-c1nnc(-c2ccccc2Cl)nn1
- outcome [1]: inactive
- outcome [2]: inactive

Compound: Cc1[nH]c(=O)n(C(C)(C)C)c(=O)c1Cl
- outcome [1]: inactive
- outcome [2]: inactive
- outcome [3]: inactive
- outcome [4]: inactive

Compound: CCC(C)(NC(=O)c1cc(Cl)c(C)c(Cl)c1)C(=O)CCl (stereo not drawn)
- outcome [1]: inactive
- outcome [2]: inactive

Compound: CC(C)N(C(=O)COc1nnc(C(F)(F)F)s1)c1ccc(F)cc1
- outcome [1]: inactive
- outcome [2]: inactive

Compound: CNC(=O)Oc1cccc(N=CN(C)C)c1
- outcome [1]: inactive
- outcome [2]: inactive

Compound: CNC(=O)/C=C(\C)OP(=O)(OC)OC
- outcome [5]: inactive
- outcome [1]: inactive
- outcome [2]: inactive

Compound: COC(=O)c1ccccc1S(=O)(=O)NC(=O)N(C)c1nc(C)nc(OC)n1
- outcome [6]: inactive
- outcome [7]: inactive
- outcome [8]: inactive
- outcome [9]: inactive
- outcome [10]: inactive

Compound: CCC(C)(C)C(=O)OC1=C(c2ccc(Cl)cc2Cl)C(=O)OC12CCCCC2
- outcome [1]: inactive
- outcome [11]: inactive
- AC50 [3]: 82.4 µM (active)
- outcome [4]: inactive

Compound: CC1(c2ccc(Oc3ccccc3)cc2)OC(=O)N(Nc2ccccc2)C1=O (stereo not drawn)
- outcome [1]: inactive
- AC50 [11]: 10 µM (active)
- outcome [2]: inactive
- outcome [10]: inactive

Compound: CCC(C)Nc1c([N+](=O)[O-])cc(C(C)(C)C)cc1[N+](=O)[O-] (stereo not drawn)
- outcome [1]: inactive
- outcome [2]: inactive

Compound: O=S1OCC2C(CO1)C1(Cl)C(Cl)=C(Cl)C2(Cl)C1(Cl)Cl (stereo not drawn)
- outcome [5]: inactive
- outcome [8]: inactive
- outcome [1]: inactive
- outcome [2]: inactive
- AC50 [3]: 34.5 µM (active)
- AC50 [4]: 31.8 µM (active)
- outcome [10]: inactive

Compound: N#CN
- outcome [1]: inactive
- outcome [2]: inactive

Compound: OCCOc1ccccc1
- outcome [7]: inactive
- outcome [1]: inactive
- outcome [2]: inactive

Compound: O=C(O)CCCOc1ccc(Cl)cc1Cl
- outcome [5]: inactive
- outcome [3]: inactive
- outcome [4]: inactive

Compound: Cc1cc(C)nc(NC(=O)NS(=O)(=O)c2ccccc2C(=O)OC2COC2)n1
- outcome [5]: inactive
- outcome [7]: inactive

Compound: COP(=O)(OC)OC=C(Cl)Cl
- outcome [8]: inactive
- outcome [1]: inactive
- outcome [2]: inactive

Compound: C#CCN1C(=O)COc2cc(F)c(N3C(=O)C4=C(CCCC4)C3=O)cc21
- outcome [1]: inactive
- outcome [2]: inactive
- outcome [3]: inactive
- outcome [4]: inactive

Compound: CCCN(CCC)c1c([N+](=O)[O-])cc(C(F)(F)F)cc1[N+](=O)[O-]
- outcome [5]: inactive
- outcome [8]: inactive
- outcome [1]: inactive
- outcome [2]: inactive
- outcome [3]: inactive
- outcome [4]: inactive

Compound: CCN(CC)C(=O)SCc1ccc(Cl)cc1
- outcome [1]: inactive
- outcome [11]: inactive
- outcome [2]: inactive

Compound: CCc1ccc(C(=O)NN(C(=O)c2cc(C)cc(C)c2)C(C)(C)C)cc1
- outcome [1]: inactive
- outcome [11]: inactive
- outcome [2]: inactive

Compound: CN1CSC(=S)N(C)C1
- outcome [5]: inactive
- outcome [8]: inactive
- outcome [1]: inactive
- AC50 [11]: 9.27 µM (active)
- outcome [2]: inactive

Compound: CCOC1Oc2ccc(OS(C)(=O)=O)cc2C1(C)C (stereo not drawn)
- outcome [1]: inactive
- outcome [2]: inactive
- outcome [3]: inactive
- outcome [4]: inactive

Compound: COC(=O)c1ccccc1CS(=O)(=O)NC(=O)Nc1nc(OC)cc(OC)n1
- outcome [6]: inactive
- outcome [7]: inactive
- outcome [8]: inactive

Compound: COC(=O)c1ccccc1S(=O)(=O)NC(=O)Nc1nc(C)nc(OC)n1
- outcome [11]: inactive
- outcome [10]: inactive

Compound: O=C(NC(=O)c1c(F)cccc1F)Nc1ccc(OC(F)(F)C(F)OC(F)(F)F)c(Cl)c1 (stereo not drawn)
- outcome [8]: inactive
- outcome [1]: inactive
- outcome [2]: inactive
